Pf Dd2 inh: qHTS Primary assay for Inhibitors of Plasmodium falciparum Dd2 growth in vitro | P. falciparum Dd2 growth, SYBR Green, 72 h | Potency, µM (highest dose often 28.9 µM), actives largely listed as inhibitors | 120,000 compounds, 4.3% hits | AID 1347417, 2020; active = well fitted inhibition curve with a large enough effect; also: nearly all actives have a fitted effect of over 65% in size
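Infected erythrocytes (Dd2, 0.3% parasitemia, 2.5% hematocrit final) are added to compound in RPMI-1640/Albumax II medium, grown 72 h at 37C in low oxygen, then lysed with saponin/Triton-X containing SYBR Green and read by fluorescence.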
Hits are given with their value; n = inactive; [ ] = another dose, or the depositor's remark. Many of the other results were omitted from the sample, so hits are more common in it than they were.

SMILES	Pf Dd2 inh
COc1ccccc1-c1ccnc(N[C@H]2CO[C@H]3[C@@H]2OC[C@@H]3NC(=O)N2CCOCC2)n1	n
CCCOc1ccccc1C1C(C(=O)Nc2ccccc2)=C(C)Nc2nnnn21 (configuration not stated)	n
CNC(=O)[C@@H]1CN(C(=O)NCc2ccco2)C[C@H]1c1nc(C)no1	n
O=C(Cc1ccc(F)cc1)N1CC(c2nnc(-c3ccncc3)o2)C2(CCOCC2)C1 (configuration not stated)	n
O=C(Cn1c(=O)n(Cc2ccc(C(=O)NCc3ccccc3Cl)cc2)c(=O)c2ccccc21)Nc1ccc(F)c(Cl)c1	10µM
CCC(=O)N1CCN(c2nc3c(s2)CC(C(=O)Nc2ccc(OC)c(F)c2)CC3)CC1 (configuration not stated)	n
CN1CCC(N2CCN(S(=O)(=O)c3ccc(F)cc3)CC2)C1=O (configuration not stated)	n
O=C1N(Cc2cccc(F)c2F)CCCC1(O)CN1CCNCC1 (configuration not stated)	n
O=C(NCc1nnc2cc(-c3nc(C4CC4)no3)ccn12)c1cccc(Cl)c1	n
O=C(Cn1cc(C(=O)c2ccco2)c2ccccc21)Nc1ccccc1C(F)(F)F	n
O=C(NCC1(c2ccccc2F)CCCC1)[C@H]1CCC[C@@H](O)C1	n
Cc1ccccc1-c1noc(-c2ccc(NCC3CCCO3)c([N+](=O)[O-])c2)n1 (configuration not stated)	n
CCCn1c(C)cnc1CC1CCN(C(=O)c2ccc(OC)cc2OC)CC1	n
O=C(Nc1c(C(=O)N2CCN(c3ccccc3)CC2)oc2ccccc12)c1ccc(Br)o1	10µM
CCc1ccc(C(=O)N2CC(c3nnc(-c4ccc(C)cc4)o3)C3(CCOCC3)C2)cc1 (configuration not stated)	n
CCCNC(=O)O[C@@H]1CC[C@]2(C)C(CC[C@@H](O)[C@H]2CC(=O)NCc2ccc3c(c2)OCO3)[C@]1(C)CO (some centres not stated)	n
O=C(C1CC1)N1CCn2c(nnc2[C@@H]2C[C@@H](O)CN2Cc2ccccc2)C1	n
CC(C)NC(=O)Nc1ccc2c(c1)N(C)C(=O)c1ccccc1S2	n
Fc1cccc(-c2cc3c(cn2)CN(Cc2ccncc2)CCN3)c1	n
O=C1CSC2(C(=O)N(Cc3ccccc3F)c3ccccc32)N1c1cccc(C(F)(F)F)c1 (configuration not stated)	7.08µM
O=C([C@@H]1C[C@H](Oc2ccccc2)CN1C(=O)Cc1c[nH]c2ccccc12)N1CCOCC1	n
CCOc1cc(=O)n2c(c1C(=O)Nc1ccc(Cl)cc1C)CCCC2	n
CCOc1ccc(NC(=O)Cn2cc(C(=O)c3ccco3)c3ccccc32)cc1	n
Cc1ccccc1C(=O)N1CC(C(=O)N(C)C)C2(CCOCC2)C1 (configuration not stated)	n
Cn1ncc(N2CCN(c3cc(C4CC(O)C4)nc(N)n3)CC2)cc1=O (configuration not stated)	n
SMILES	Pf Dd2 inh
COc1ccc(CNC(=O)c2c(C)noc2-c2cccs2)cc1	n
CCC(=O)N1CCOc2ccc(CN3CCCCC3)cc2C1	n
CN(Cc1ccccc1)Cc1ccccc1OCC(O)CN1CCCCC1 (configuration not stated)	0.79µM
COCC(=O)NC[C@@H]1C=C(C)[C@H](Cc2nnc(-c3cncn3C)o2)C[C@H]1C(C)C	n
O=C(CCC1CCN(C(=O)c2ccccc2)CC1)Nc1cccnc1	n
COc1ccc(NC(=O)c2c(NCc3ccc(C)o3)sc3c2CCC(C)C3)cc1 (configuration not stated)	8.9µM
CC(C)CCNC[C@H]1O[C@H](Cc2cc(-c3ccc(F)cc3)on2)CC[C@@H]1O	3.5µM
CCCNC(=O)CC1CCCN(c2cnn(C)c(=O)c2)C1 (configuration not stated)	n
CCOc1ccc(C(=O)Nc2c(C(=O)N3CCN(c4ccccc4F)CC3)oc3ccccc23)cc1	n
COc1ccccc1C(=O)N1c2ccccc2C(C)(c2ccc(Cl)cc2)CC1(C)C (configuration not stated)	8.9µM
Cc1ccc(CSC2=Nc3ccccc3C3=NC(CCC(=O)NCc4cccs4)C(=O)N23)cc1 (configuration not stated)	n
CCC(C)NC(=O)Cn1c(C)ccc(NC(=O)Nc2ccc(C)cc2)c1=O (configuration not stated)	n
Cc1ccccc1OCC(O)Cn1c(=N)n(CCN2CCCCC2)c2ccccc21 (configuration not stated)	2.82µM
O=C1Nc2ccc(-c3cccs3)cc2C(=O)N2CC[C@H](NS(=O)(=O)c3ccc(Cl)cc3)C[C@@H]12	n
CN(c1ccccc1)c1ccc2nnc(-c3cc(C(=O)NCCc4ccccc4)ccn3)n2n1	8.9µM
O=C(Nc1cccc(C(F)(F)F)c1)N[C@H]1[C@H](O)[C@@H](N2CCC(Cc3ccccc3)CC2)[C@@H]2OC[C@H]1O2	n
CCOc1ccc(CCNc2ncnc3onc(-c4ccc(Cl)cc4)c23)cc1OCC	n
O=C(CCc1ccccc1)NCCC1CCN(C(=O)Nc2ccccc2)CC1	n
Cc1ccc(NC(=O)CN2C(=O)NC3(CCOCC3)C2=O)cc1C	n
CC(=O)C1=C(c2ccc(C)cc2)N(C(C)=O)n2c(nnc2-c2ccccc2)S1	7.9µM
CCCCCn1c(=N)n(CC(O)COc2cccc(C)c2)c2ccccc21 (configuration not stated)	1µM
C=CCNC(=O)Cc1ccc(N(Cc2ccc(C)cc2)C(=O)c2ccco2)cc1	n
Cn1cc([C@@H](NC(=O)CN2CCOc3ccccc3C2)C2CC(O)C2)cn1 (some centres not stated)	n
CNC(=O)N1CCC(C2CCN(C(=O)c3ccc(OC)c(F)c3)C2)CC1 (configuration not stated)	n
O=C1CC2(CCN(Cc3cccc4ccccc34)CC2)Oc2ccccc2N1	n
SMILES	Pf Dd2 inh
COc1ccc(Cl)cc1C(=O)N1CCCN(c2cc(-c3ccc(Br)cc3)[nH]n2)CC1	n
CCC(=O)N1CCc2cc(Br)cc(S(=O)(=O)CCC(=O)Nc3ccccc3C)c21	n
O=C(NC1CCCCC1)c1ccc2c(c1)sc1nc(-c3ccc(F)cc3)cn12	n
O=S(=O)(C1CC1)N1CCn2c(nnc2C2CCCN2)C1 (configuration not stated)	n
COCCNc1ncnc2c1CN(C1CCNCC1)C(=O)CN2C	n
CCOc1ccc(NC(=O)c2c(NCc3sccc3C)sc3c2CCCCC3)cc1	11µM
CC(C)n1cc2cc(C(=O)NCc3cnccn3)sc2c1	n
CCc1nc(C)ccc1OCC(=O)NCC1COc2cc(OC)ccc2C1 (configuration not stated)	n
COc1ccc(-c2onc(C)c2C(=O)NCc2c(OC)cc(OC)cc2OC)cc1	n
Cc1ccccc1CSc1nc2cccnc2n1Cc1ccc(C(=O)NC2CC2)cc1	n
COc1ccc(Cl)cc1S(=O)(=O)N1CCC(n2cnnc2C(C)C)CC1	n
O=C(Cn1c(=O)n(Cc2ccc(C(=O)NCc3ccccc3Cl)cc2)c(=O)c2ccccc21)Nc1ccc(F)cc1	n
CN(C)[C@@H]1CN(C(=O)c2cccn2C)CC[C@]1(O)c1ccccc1	n[5.79 µM]
Cc1ccccc1Nc1c(-c2cccnc2)nc2cccc(C)n12	n
CC(=O)Nc1ccc(CN2CCC3(CC2)CC(c2cccnc2)=NO3)cc1	n
CC(=O)N1CCc2c(sc3c2c(=O)n(-c2ccccc2C)c(=O)n3Cc2cccc(F)c2)C1	n

Compound activity from PubChem.
